# Laboratory results taken from the supplement of paper PMC6411743.
# ± gives the standard deviation of the averaged measurements. About 6,500 targets were measured; listed, in parts, are those with the largest changes and a random draw of the rest.
# Compound: Nc1ncnc2c1ncn2[C@@H]1O[C@H](COP(=O)(O)OP(=O)(O)OP(=O)(O)O)[C@@H](O)[C@H]1O [adenosine triphosphate]
# Test: NP40-soluble protein abundance relative to vehicle (solubility fold change) (ratio); higher = more soluble protein in presence of ATP
# Outline: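 Jurkat crude lysate prepared with a Dounce homogeniser was treated at eight concentrations spanning 0.1 to 10 mM, 10 min at room temperature then 3 min at 37 °C. Solubilisation with 0.8% NP40 and benzonase and ultracentrifugation preceded TMT labelling of the supernatant for LC-MS/MS. Fold change against the detergent-processed vehicle was determined per replicate from vsn-normalised intensities, across three independent experiments.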
# Chain of UniProt O14524 (O14524 whole entry): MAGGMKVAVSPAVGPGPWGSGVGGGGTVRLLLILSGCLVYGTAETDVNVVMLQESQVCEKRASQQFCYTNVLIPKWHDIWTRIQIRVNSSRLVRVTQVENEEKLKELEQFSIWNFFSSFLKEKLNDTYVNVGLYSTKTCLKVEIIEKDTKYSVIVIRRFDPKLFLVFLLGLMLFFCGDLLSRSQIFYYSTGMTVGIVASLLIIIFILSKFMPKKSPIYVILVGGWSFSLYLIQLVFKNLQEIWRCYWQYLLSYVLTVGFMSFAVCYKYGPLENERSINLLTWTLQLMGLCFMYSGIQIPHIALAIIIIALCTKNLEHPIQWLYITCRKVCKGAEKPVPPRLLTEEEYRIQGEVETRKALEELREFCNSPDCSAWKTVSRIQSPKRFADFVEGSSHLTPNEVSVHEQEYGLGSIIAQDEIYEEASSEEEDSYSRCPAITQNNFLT
# Chain of UniProt P09234 (P09234 whole entry, one chain of several): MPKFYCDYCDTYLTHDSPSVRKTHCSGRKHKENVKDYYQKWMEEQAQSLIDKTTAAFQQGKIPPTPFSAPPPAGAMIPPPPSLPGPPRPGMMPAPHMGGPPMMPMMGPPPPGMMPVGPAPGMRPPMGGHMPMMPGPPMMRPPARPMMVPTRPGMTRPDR
# Chain of UniProt A7KAX9 (A7KAX9 whole entry): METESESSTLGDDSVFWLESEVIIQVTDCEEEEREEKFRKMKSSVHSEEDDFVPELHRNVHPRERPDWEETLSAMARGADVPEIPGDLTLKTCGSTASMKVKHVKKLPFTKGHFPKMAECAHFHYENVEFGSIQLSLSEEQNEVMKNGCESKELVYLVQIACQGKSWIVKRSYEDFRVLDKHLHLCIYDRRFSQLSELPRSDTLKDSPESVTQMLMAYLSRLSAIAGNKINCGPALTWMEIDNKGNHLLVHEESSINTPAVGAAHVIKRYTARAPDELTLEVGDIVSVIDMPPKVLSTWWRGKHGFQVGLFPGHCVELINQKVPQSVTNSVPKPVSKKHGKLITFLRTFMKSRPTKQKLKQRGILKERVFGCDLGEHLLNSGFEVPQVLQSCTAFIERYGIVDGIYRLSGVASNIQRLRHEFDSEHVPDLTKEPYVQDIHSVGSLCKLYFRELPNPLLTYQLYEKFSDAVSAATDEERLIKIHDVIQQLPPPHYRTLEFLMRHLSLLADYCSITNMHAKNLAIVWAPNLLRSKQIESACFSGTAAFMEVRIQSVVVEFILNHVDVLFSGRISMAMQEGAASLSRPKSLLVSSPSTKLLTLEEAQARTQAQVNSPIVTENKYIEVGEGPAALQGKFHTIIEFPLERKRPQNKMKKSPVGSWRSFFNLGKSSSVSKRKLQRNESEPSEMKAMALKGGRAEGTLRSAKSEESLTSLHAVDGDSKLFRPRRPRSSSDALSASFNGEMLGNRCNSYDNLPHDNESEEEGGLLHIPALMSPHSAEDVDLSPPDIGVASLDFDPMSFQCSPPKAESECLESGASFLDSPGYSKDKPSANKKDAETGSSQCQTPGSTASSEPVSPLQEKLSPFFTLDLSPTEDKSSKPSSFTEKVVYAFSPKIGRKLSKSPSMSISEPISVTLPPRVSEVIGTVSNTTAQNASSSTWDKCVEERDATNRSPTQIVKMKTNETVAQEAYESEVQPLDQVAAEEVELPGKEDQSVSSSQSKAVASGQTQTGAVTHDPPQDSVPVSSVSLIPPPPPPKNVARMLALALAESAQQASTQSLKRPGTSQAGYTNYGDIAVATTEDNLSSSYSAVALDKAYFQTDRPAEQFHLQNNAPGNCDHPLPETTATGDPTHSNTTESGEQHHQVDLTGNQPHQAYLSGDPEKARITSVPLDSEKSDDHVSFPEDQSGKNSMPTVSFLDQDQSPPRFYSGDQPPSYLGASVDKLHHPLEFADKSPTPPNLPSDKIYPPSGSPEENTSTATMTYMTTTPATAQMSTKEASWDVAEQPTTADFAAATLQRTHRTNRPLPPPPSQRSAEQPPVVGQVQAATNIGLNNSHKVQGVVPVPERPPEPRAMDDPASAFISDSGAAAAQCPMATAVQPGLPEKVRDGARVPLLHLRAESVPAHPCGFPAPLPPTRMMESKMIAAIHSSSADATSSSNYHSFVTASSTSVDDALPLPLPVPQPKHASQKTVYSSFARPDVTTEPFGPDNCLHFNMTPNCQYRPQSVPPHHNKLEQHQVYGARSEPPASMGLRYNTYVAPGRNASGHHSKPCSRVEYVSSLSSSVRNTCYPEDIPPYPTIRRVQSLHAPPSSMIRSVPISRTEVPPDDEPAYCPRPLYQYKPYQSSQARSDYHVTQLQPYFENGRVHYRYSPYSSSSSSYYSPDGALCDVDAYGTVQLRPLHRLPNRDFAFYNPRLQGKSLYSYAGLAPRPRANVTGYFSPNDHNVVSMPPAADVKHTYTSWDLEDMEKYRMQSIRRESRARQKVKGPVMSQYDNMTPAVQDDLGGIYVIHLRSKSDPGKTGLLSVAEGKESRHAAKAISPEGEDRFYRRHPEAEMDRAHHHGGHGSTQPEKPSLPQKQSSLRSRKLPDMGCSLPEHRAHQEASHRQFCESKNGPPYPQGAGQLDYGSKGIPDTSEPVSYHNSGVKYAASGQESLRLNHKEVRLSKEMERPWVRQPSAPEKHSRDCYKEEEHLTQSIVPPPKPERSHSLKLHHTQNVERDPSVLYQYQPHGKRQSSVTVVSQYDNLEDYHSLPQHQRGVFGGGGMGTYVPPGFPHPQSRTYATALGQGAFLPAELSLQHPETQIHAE
# Chain of UniProt P55786 (P55786 whole entry, one chain of several): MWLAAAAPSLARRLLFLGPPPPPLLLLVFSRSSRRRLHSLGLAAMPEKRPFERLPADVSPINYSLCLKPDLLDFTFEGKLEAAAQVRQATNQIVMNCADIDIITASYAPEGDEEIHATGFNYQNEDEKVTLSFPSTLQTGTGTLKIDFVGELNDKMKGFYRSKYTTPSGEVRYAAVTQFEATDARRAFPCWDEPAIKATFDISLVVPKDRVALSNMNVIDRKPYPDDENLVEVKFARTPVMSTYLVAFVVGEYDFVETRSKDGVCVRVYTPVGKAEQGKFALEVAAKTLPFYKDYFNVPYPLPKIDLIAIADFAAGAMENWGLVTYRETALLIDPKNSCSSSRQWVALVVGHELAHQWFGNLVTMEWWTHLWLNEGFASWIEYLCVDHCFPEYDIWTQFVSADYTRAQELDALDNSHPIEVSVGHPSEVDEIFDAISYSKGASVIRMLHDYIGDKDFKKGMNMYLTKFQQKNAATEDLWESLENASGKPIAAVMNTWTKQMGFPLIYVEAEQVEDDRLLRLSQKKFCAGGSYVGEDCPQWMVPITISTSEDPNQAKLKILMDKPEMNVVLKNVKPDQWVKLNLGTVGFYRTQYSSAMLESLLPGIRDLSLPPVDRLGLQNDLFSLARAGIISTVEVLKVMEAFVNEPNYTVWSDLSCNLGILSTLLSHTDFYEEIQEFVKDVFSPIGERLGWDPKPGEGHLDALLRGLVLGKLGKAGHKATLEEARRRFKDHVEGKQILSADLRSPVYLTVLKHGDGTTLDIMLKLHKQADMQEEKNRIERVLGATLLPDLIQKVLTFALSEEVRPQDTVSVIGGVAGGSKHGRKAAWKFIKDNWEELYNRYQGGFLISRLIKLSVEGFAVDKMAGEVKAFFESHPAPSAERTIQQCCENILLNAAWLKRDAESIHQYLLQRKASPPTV
# Chain of UniProt Q8WYH8 (Q8WYH8 whole entry, one chain of several): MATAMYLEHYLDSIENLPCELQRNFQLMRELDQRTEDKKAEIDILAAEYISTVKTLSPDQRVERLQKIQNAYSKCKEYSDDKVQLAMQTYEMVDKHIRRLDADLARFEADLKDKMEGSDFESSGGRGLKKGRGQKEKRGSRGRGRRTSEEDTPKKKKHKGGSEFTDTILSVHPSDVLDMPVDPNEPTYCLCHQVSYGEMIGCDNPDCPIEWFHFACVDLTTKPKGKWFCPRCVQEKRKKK
# Chain of UniProt Q9NR46 (Q9NR46 whole entry, one chain of several): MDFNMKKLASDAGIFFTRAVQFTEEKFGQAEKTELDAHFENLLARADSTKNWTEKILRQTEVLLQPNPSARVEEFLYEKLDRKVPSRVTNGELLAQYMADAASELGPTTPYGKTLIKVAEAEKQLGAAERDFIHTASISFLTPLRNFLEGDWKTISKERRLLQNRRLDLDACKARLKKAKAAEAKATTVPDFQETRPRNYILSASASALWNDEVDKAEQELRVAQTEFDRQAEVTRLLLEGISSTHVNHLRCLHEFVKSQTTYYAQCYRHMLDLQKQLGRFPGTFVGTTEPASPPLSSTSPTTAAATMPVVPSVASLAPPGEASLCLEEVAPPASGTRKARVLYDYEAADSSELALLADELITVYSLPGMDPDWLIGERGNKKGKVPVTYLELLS
# Chain of UniProt Q8WYJ6 (Q8WYJ6 whole entry, one chain of several): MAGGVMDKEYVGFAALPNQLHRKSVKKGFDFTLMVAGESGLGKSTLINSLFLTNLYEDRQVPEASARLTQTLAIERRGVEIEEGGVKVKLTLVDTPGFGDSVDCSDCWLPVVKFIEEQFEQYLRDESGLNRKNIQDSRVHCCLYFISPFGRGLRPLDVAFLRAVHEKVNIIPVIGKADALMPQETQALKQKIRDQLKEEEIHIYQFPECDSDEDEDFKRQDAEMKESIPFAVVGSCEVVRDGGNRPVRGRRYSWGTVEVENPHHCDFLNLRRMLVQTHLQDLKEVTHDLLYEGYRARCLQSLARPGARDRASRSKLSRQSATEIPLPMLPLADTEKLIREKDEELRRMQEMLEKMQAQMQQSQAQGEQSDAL
# Chain of UniProt O43913 (O43913 whole entry, one chain of several): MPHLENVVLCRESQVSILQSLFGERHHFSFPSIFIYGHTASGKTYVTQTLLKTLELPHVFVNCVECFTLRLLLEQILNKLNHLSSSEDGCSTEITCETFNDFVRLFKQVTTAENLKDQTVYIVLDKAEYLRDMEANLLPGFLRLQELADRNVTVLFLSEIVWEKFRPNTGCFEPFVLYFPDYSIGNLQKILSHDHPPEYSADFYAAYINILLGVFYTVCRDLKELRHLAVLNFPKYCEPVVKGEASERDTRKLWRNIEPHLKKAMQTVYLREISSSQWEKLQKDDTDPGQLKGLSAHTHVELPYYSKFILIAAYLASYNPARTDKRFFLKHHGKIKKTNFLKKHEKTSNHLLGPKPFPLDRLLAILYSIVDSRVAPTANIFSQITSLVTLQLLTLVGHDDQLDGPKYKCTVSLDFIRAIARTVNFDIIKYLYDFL
Target,NP40-soluble protein abundance (concentration: 1mM),NP40-soluble protein abundance (concentration: 2mM),NP40-soluble protein abundance (concentration: 4mM),NP40-soluble protein abundance (concentration: 6mM),NP40-soluble protein abundance (concentration: 8mM),NP40-soluble protein abundance (concentration: 10mM)
H0YNP8|Q99081-3|Q99081 (UniProt Q99081),0.923 ± 0.056,0.935 ± 0.039,0.915 ± 0.041,0.938 ± 0.027,0.916 ± 0.018,0.921 ± 0.046
G3XAG1|Q96ME7|Q96ME7-3 (UniProt Q96ME7),1.34 ± 0.038,1.407 ± 0.0052,1.58 ± 0.019,1.71 ± 0.061,1.88 ± 0.046,2.06 ± 0.081
E9PHG5|Q6UW02 (UniProt Q6UW02),1.11 ± 0.13,1.02 ± 0.16,1.04 ± 0.13,1.02 ± 0.17,1.02 ± 0.1,0.993 ± 0.086
B4DEN4|E7EV05|E9PFU9|Q8WV99|Q8WV99-2 (UniProt Q8WV99),0.955 ± 0.084,0.953 ± 0.046,0.943 ± 0.059,0.958 ± 0.066,0.91 ± 0.037,0.902 ± 0.062
E7EUT5|P04406 (UniProt P04406),1.01 ± 0.012,0.959 ± 0.074,0.9969 ± 0.0069,0.939 ± 0.043,0.954 ± 0.024,0.944 ± 0.059
K7ES61|Q9BYD3 (UniProt Q9BYD3),1.02 ± 0.079,0.942 ± 0.099,0.907 ± 0.091,0.827 ± 0.14,0.892 ± 0.19,0.895 ± 0.17
E9PL53|J3KND1 (UniProt Q96ER3),0.966 ± 0.034,0.9715 ± 0.0057,0.951 ± 0.013,0.997 ± 0.019,0.9485 ± 0.0047,0.925 ± 0.011
E9PEN0|Q8WYH8|Q8WYH8-2 (UniProt Q8WYH8),1.15 ± 0.2,1.3 ± 0.29,1.36 ± 0.18,1.5 ± 0.16,1.85 ± 0.6,1.86 ± 0.39
G3V0H0|O43913|O43913-2 (UniProt O43913),1.03 ± 0.12,1.01 ± 0.097,1.02 ± 0.08,1 ± 0.13,1.08 ± 0.078,1.02 ± 0.061
A0A0A0MRR7|P09234 (UniProt P09234),1.34 ± 0.087,1.39 ± 0.078,1.56 ± 0.062,1.87 ± 0.2,1.83 ± 0.041,1.84 ± 0.1
B7ZC38|Q9NR46 (UniProt Q9NR46),0.993 ± 0.015,0.977 ± 0.029,0.98 ± 0.033,0.981 ± 0.021,0.988 ± 0.056,0.936 ± 0.039
G5E9W3|Q9UKF6 (UniProt Q9UKF6),1.09 ± 0.073,1.1 ± 0.029,1.14 ± 0.025,1.11 ± 0.048,1.14 ± 0.029,1.18 ± 0.052
UniProt A7KAX9|A7KAX9-2,0.937 ± 0.054,0.91 ± 0.046,0.908 ± 0.0074,0.907 ± 0.024,0.904 ± 0.04,0.941 ± 0.018
PDLIM1 (UniProt O00151),0.963 ± 0.054,0.958 ± 0.031,0.944 ± 0.041,0.971 ± 0.016,0.939 ± 0.035,0.919 ± 0.036
I3L2M1|J3KNL2|Q8WYJ6 (UniProt Q8WYJ6),0.941 ± 0.031,0.945 ± 0.017,0.948 ± 0.022,0.928 ± 0.033,0.932 ± 0.04,0.941 ± 0.033
E5RFJ1|Q96MF7 (UniProt Q96MF7),1.04 ± 0.053,1.04 ± 0.012,1.03 ± 0.017,1.09 ± 0.036,1.01 ± 0.018,1 ± 0.034
H3BTR4|Q96BT3 (UniProt Q96BT3),1.32 ± 0.023,1.41 ± 0.13,1.52 ± 0.21,1.72 ± 0.23,1.68 ± 0.17,1.87 ± 0.17
UniProt O14524,0.824 ± 0.11,0.887 ± 0.1,0.841 ± 0.017,0.899 ± 0.066,0.872 ± 0.029,0.896 ± 0.036
F8W9X7|Q567U6 (UniProt Q567U6),0.974 ± 0.012,0.962 ± 0.017,0.959 ± 0.024,0.935 ± 0.015,0.951 ± 0.016,0.943 ± 0.028
H3BPD5|P78549|P78549-2|P78549-3 (UniProt P78549),1.12 ± 0.16,1.2 ± 0.029,1.3 ± 0.1,1.51 ± 0.2,1.72 ± 0.19,1.89 ± 0.12
E9PB61|Q86V81 (UniProt Q86V81),1.04 ± 0.094,1.09 ± 0.07,1.22 ± 0.13,1.44 ± 0.15,1.53 ± 0.13,1.66 ± 0.24
M0QZM1|M0R019|P52272|P52272-2 (UniProt P52272),0.988 ± 0.037,0.999 ± 0.016,1.01 ± 0.032,1.07 ± 0.014,1.04 ± 0.019,1.06 ± 0.024
B0QY89|Q9Y262 (UniProt Q9Y262),1.09 ± 0.093,1.25 ± 0.15,1.23 ± 0.075,1.35 ± 0.072,1.6 ± 0.1,1.7 ± 0.12
UniProt O15169|O15169-2,1.05 ± 0.17,0.887 ± 0.14,0.982 ± 0.19,1.07 ± 0.18,1 ± 0.047,1.15 ± 0.21
E9PLK3|P55786 (UniProt P55786),1.02 ± 0.12,0.997 ± 0.09,0.976 ± 0.065,0.927 ± 0.13,0.999 ± 0.073,0.974 ± 0.057
